The text below walks through data of ChEMBL document CHEMBL1201862, “PubChem BioAssay data set” (2004).

Among all 400,000 compounds or so, about 2,100 (0.53%) were called active. Roughly 14% stayed inconclusive and do not appear here. No rule for the calls is given here. This excerpt belongs to a sample that is enriched for actives.

This assay deals with Ataxin-2 (Homo sapiens) (UniProt Q99700). Kind of assay: qHTS for Inhibitors of ATXN expression. Format: functional. A general note: Quantitative high-throughput screening tests each substance at several concentrations.
Sequence of Ataxin-2 (Homo sapiens) (Q99700 whole entry): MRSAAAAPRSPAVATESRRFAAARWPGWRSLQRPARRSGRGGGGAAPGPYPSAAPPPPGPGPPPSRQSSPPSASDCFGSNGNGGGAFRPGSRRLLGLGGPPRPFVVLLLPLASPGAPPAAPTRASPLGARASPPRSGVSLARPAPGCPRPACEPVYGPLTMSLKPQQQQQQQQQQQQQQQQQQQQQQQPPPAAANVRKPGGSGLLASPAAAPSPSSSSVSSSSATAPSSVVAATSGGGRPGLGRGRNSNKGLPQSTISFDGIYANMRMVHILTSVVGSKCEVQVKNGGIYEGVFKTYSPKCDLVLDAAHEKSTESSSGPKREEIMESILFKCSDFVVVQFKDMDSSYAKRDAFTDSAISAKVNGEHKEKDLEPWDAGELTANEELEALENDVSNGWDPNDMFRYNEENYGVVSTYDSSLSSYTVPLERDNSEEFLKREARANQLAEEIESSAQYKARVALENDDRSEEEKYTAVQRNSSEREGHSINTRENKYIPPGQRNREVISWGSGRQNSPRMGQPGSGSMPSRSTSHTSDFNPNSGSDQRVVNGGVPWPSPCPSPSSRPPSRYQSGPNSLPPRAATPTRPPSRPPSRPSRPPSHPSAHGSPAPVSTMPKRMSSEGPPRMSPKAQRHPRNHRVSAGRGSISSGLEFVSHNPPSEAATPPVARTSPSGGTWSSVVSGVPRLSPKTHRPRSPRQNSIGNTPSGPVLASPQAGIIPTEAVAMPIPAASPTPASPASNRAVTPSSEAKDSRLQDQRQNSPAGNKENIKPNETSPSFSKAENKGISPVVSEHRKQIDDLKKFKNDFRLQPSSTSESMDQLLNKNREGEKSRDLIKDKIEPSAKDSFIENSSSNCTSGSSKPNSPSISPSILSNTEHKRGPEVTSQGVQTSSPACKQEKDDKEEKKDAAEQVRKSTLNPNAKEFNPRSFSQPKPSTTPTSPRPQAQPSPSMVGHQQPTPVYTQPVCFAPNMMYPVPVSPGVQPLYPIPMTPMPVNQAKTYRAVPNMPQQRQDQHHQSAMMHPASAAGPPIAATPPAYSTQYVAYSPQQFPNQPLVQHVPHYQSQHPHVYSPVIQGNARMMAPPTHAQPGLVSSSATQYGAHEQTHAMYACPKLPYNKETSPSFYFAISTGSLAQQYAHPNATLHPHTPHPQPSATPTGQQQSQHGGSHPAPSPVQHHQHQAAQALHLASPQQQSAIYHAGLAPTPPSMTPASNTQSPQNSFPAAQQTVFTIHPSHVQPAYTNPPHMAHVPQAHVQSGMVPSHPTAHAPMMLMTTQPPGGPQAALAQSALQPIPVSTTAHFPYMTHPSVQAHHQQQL
For the molecule `O=C(O)CSCC(=O)NCc1csc2ccc(Cl)cc12`, the Potency entry was “inactive”.
Next, `O=C(c1ccccc1)C(CCC(CN1CCOCC1)C(=O)c1ccccc1)CN1CCOCC1` (centres undefined): 14.1 µM (active); `COc1cccc(/C=N/NC(=O)c2cc3cc([N+](=O)[O-])ccc3s2)c1O`: 14.1 µM (active); `CCCCCC[n+]1ccccc1C=Cc1ccc(N(C)C)cc1`: 7.94 µM (active).
Take `CCOC(=O)c1c(N=C(S)N2CCOCC2)sc(C)c1C`: the Potency result was “inactive”.
`O=CN/C=C/c1cc(O)ccc1O`: the Potency is 35.5 µM (active).
As for `COc1ccc(C[C@@H]2OC3(C=CC(=O)C=C3)O[C@H]2Cc2ccc(OC)cc2)cc1`, the Potency is 3.98 µM (active).
`O=[N+]([O-])c1cncc([N+](=O)[O-])c1Nc1cccc(O)c1`: the Potency was 22.4 µM (active).
On to `Fc1ccc(C2=CC(c3ccc(Br)o3)n3ncnc3N2)cc1` (centres undefined), for which the Potency result is “inactive”.
Turning to `CCN(CC(=O)Nc1cc(Cl)ccc1C)C(=O)C1CCCCC1`, the Potency result is “inactive”.
In the case of `Nc1ccc(-c2cc3ccccc3oc2=O)cc1`, the Potency entry is “inactive”.
Regarding `O=c1cc(-c2ccccc2)[nH]n1-c1ccc([N+](=O)[O-])cc1`, the Potency is 20 µM (active).
`COCCCNC(=O)c1ccc2nc3ccccc3c(=O)n2c1`: the Potency entry is “inactive”.
Consider `Cc1cccc(-n2cnc3cc(C(=O)NCCN4CCOCC4)ccc32)c1`, for which the Potency result is “inactive”.
As for `COc1ccccc1OCc1ccc(C(=O)Nc2ccccc2)cc1`, the Potency result was “inactive”.
Turning to `OC[C@@H]1[C@@H](c2ccc(Cl)cc2)C(c2ccccc2)=NN1c1ccccc1`, the Potency result was “inactive”.
For the molecule `CC(C)[C@H](NS(=O)(=O)c1ccccc1F)C(=O)NC1CCCCC1`, the Potency entry is “inactive”.
`Cc1ccc(-c2cc(C(=O)OCC(=O)N(C)C3CCS(=O)(=O)C3)c3ccccc3n2)o1` (centres undefined): the Potency entry is “inactive”.
Then `C/C(=N\NC(=S)Nc1cccc(C)c1)c1cc2ccccc2o1`, with “inactive”; and `O=C(O)c1ccc(N/N=C/c2ccc(-c3cc(Cl)ccc3Cl)o2)cc1`, with “inactive”.
In the case of `COc1ccc(C2C=C(c3ccccc3)Nc3nc(CCCO)nn32)cc1` (centres undefined), the Potency result is “inactive”.
With `CCOCCCn1/c(=N/C(=O)c2cccs2)c(C#N)cc2c(=O)n3ccccc3nc21`, the Potency result was “inactive”.
Consider `N#Cc1cc2cc3ccccc3nc2n2c(=O)c3ccccc3nc12`, for which the Potency result is “inactive”.
On to `CCCCCCn1c(=O)[nH]c2nc3cc(N)c(C)cc3nc2c1=O`, for which the Potency result was “inactive”.
Then `CCOc1cccc(/C=N/NC(=O)CC2C(=O)NN=C2C)c1O` (centres undefined), with “inactive”; and `COc1ccccc1-c1cc(C(F)(F)F)nc(S(=O)(=O)CCCC(=O)N2CCCCC2C)n1` (centres undefined), with 39.8 µM (active); and `CCN(CC)c1ccc(/C=C(\C#N)c2ccccn2)cc1`, with “inactive”.
Next, `CCn1c(=O)cc(OCC(=O)N2CCN(c3ccc(C)cc3)C(C)C2)c2ccccc21` (centres undefined): 28.2 µM (active).
Next, `CC(=O)c1cccc(Nc2nc(-c3ccccc3)nc3ccccc23)c1`: “inactive”; `CCCCn1c(NC(=O)c2ccccc2)c(C#N)c2nc3ccccc3nc21`: “inactive”; `O=C(NC1CCCC1)C(c1ccc(Cl)cc1)N(Cc1ccc(F)cc1)C(=O)CCl` (centres undefined): 39.8 µM (active).
For `COc1ccc(CC2(CO)CCN(Cc3ccc4c(c3)CCO4)CC2)cc1`, the Potency entry was “inactive”.
Next, `COCCCn1c(C(=O)NC2CCCCC2)cc2c(=O)n3cccc(C)c3nc21`: “inactive”.
`Cc1noc(C)c1-c1nnc(-c2ccc(OC(F)(F)F)cc2)o1`: the Potency result was “inactive”.
As for `Cc1cc(NC(=S)NC(=O)c2ccccc2)ccc1-c1cc2ccccc2oc1=O`, the Potency is 17.8 µM (active).
Next, `CN1C[C@@H]2[C@@H]3C(=O)N(Cc4ccccc4)C(=O)[C@@H]3[C@](Cc3ccccc3)(C1=O)N2C(=O)c1ccc(C(C)(C)C)cc1`: 15.8 µM (active); `CCCC(C)NC(=O)c1cc(S(=O)(=O)N2CCCCCC2)ccc1OC` (centres undefined): “inactive”; `Oc1ccc(NCc2cccc(OCc3ccccc3)c2)cc1`: 28.2 µM (active).
Then `C=CCNC(=O)/C(C#N)=C/c1c(N2CCN(c3cccc(Cl)c3)CC2)nc2c(C)cccn2c1=O`, with “inactive”; and `COc1ccc2ccccc2c1/C=N/Nc1cccc(C(=O)O)c1`, with “inactive”; and `CC(C)c1ccc2[nH]c(O)c(N=NC(=O)c3cccc(S(=O)(=O)Nc4cccc(Cl)c4)c3)c2c1`, with 1.41 µM (active).
`COc1ccc(CN(C(=O)c2snc(C(N)=O)c2N)C(C)C(=O)NCc2ccc(F)cc2)cc1` (centres undefined): the Potency result was “inactive”.
Turning to `COc1cc2c(cc1OC)C1=C(C#N)CC/C(=N\S(=O)(=O)c3ccccc3)N1CC2`, the Potency result was “inactive”.
Take `CCN(c1ccccc1)S(=O)(=O)c1ccc(NC(=O)c2nc(S(C)(=O)=O)ncc2Cl)cc1`: the Potency was 17.8 µM (active).
For `CCc1noc(C)c1C(=O)NNC(=O)COc1ccc(Br)cc1`, the Potency entry was “inactive”.
Regarding `CCCCN1C=C(C(=O)OC)C(c2ccccc2Cl)C(C(=O)OC)=C1`, the Potency result was “inactive”.
In the case of `CC(C)OC(=O)c1sc2nc(-c3ccccc3)ccc2c1N`, the Potency entry is “inactive”.
`C#CCNC(=O)C[C@@H]1C[C@@]2(C(=O)OCC)CCCC=C2N(CCCCCCCC)C1=O`: the Potency was 20 µM (active).
Next, `C/C(=N\NC(=O)c1nc2ccccn2c1C)c1ccco1`: “inactive”.
Next, `COc1ccc(CN([C@H](CO)CC(C)C)S(=O)(=O)N(Cc2ccccc2)[C@H](CO)CC(C)C)cc1`: 39.8 µM (active).
On to `CNC(=O)c1c(NC(=O)c2ccc(S(=O)(=O)N3CCCC(C)C3)cc2)sc2c1CCC2` (centres undefined), for which the Potency result is “inactive”.
For `Cc1ccc(S(=O)(=O)Nc2ccc3c(c2)CC(=O)N([C@H](C)CO)C[C@H](C)[C@H](CN(C)Cc2ccc4c(c2)OCO4)O3)cc1`, the Potency is 35.5 µM (active).
As to `CCN1CCN(c2cc(C)c3cc(NC(=O)c4cc(Br)ccc4Cl)ccc3n2)CC1`, the Potency was 31.6 µM (active).
Then `COC(=O)[C@]12CCCCC=C1N(CCC1=CCCCC1)C(=O)[C@H](CC(=O)NCc1cccc3ccccc13)C2`, with 25.1 µM (active).
For `N#Cc1cccc(CN2CCCN(Cc3ccc(F)cc3)S2(=O)=O)c1`, the Potency entry is “inactive”.
Consider `Clc1cccc(N2CCN(c3ncnc4c3nc3n4CCCCC3)CC2)c1`, for which the Potency is 14.1 µM (active).
Consider `CCOC(=O)C1=C(N)Oc2cc(O)ccc2C1c1ccc(F)cc1F` (centres undefined), for which the Potency result is “inactive”.
As for `CCCc1cc(NC(=O)COC(=O)c2nccnc2N)n(-c2ccccc2)n1`, the Potency entry was “inactive”.
In the case of `Cc1nc2sc(C(=O)c3ccccc3)c(N)c2c(C)c1C`, the Potency result is “inactive”.
